Sampled rows, rich in hits. Any-hit rate of the full collection: about 9.4%.
Rab9 promoter act – Rab9 promoter activation. Huh7 Rab9 promoter-luciferase reporter, luminescence, 24 h. Potency, µM (titrated, usually from 9.22 µM), without a hit: at the top dose activation, negative = inhibition, usual class: activators. hit rate 2.8% among 320,000. AID 485297; also: % of control where 0% means no effect; nearly all actives have a fitted effect of over 60% in size
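Measured in stably transfected Huh7 cells bearing a Rab9 promoter–luciferase construct: 24 h compound treatment at 37 °C, followed by luminescence detection.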
ELG1 repair inh – ELG1-dependent DNA repair inhibition | HEK293T ELG1-luciferase reporter, luminescence, 16 h; DNA damage induced by 5-fluorouridine | Potency, µM (highest dose often 46.1 µM), for the others: at the top dose activity change, negative = inhibition, actives largely listed as inhibitors | AID 504467 | hit rate 2.3% among 330,000; also: % is scaled to controls: 0 for no effect and ±100 for the full control effect; nearly all actives have a fitted effect of over 55% in size
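Reporter activity after DNA damage by 5-fluorouridine is monitored. Compound-treated cells incubate 16 hr at 37 °C, then ONE-Glo is added for 30 min before luminescence reading.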
NPC1 prom act – activates the NPC1 promoter; Huh7 NPC1 promoter luciferase reporter, 24 h; Potency, µM (titrated, usually from 9.22 µM), without a hit: at the top dose activation, actives largely listed as activators; hit rate 2.4% among 320,000; AID 485313; also: % of control where 0% means no effect; nearly all actives have a fitted effect of over 60% in size
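Compounds in DMSO were transferred onto Huh7 NPC1-luciferase reporter cells pre-incubated 2 h; after 24 h at 37 °C, Amplite reagent was dispensed and luminescence recorded 10 min later.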
FLuc modulator – counter-screen for miR-21 project: firefly luciferase inhibitors or activators | purified FLuc, Km substrates, luminescence inhibition | P08659 | Potency, µM (doses to about 57.5 µM), for the others: at the top dose activity change, negative = inhibition, usual class: inhibitors | AID 588342 | hit rate 6.9% among 360,000;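 also: plate controls were vehicle for no effect and reference inhibitor for full effect; nearly all actives have a fitted effect of over 55% in size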
Target sequence (P08659 whole entry, looked up): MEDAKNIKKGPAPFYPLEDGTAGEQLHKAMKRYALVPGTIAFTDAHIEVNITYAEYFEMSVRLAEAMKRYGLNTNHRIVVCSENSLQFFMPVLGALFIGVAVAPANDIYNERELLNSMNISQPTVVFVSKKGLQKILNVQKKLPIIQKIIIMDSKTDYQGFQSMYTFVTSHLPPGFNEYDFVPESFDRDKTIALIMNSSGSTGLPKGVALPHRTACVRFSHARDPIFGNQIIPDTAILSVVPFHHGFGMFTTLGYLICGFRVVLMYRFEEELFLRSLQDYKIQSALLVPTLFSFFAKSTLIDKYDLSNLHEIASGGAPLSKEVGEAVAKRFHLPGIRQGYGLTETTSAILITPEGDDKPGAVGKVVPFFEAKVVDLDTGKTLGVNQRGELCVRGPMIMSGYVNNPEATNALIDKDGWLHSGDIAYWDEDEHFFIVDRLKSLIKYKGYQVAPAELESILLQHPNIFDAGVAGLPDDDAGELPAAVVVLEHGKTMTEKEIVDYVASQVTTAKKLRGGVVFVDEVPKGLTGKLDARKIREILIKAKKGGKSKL
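Purified P. pyralis luciferase, 10 nM final, with Km-level 10 uM D-luciferin and 10 uM ATP in 50 mM Tris acetate pH 7.5, 10 mM Mg acetate, 0.01% Tween-20, 0.05% BSA; 6-point qHTS titration about 60 µM downward; luminescence read.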
ELG1 genotoxic – inducers of genotoxicity in HEK293T ELG1-luciferase cells. HEK293T ELG1-luciferase reporter, luminescence, 16 h. Potency, µM (top dose mostly 46 µM), inactives show at the highest dose activity change, positive = activation, usual class: activators. hit rate 1.3% among 330,000; also: % of control where 0% means no effect; nearly all actives have a fitted effect of over 60% in size
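Genotoxicity was scored as increased ELG1-luciferase reporter signal, measured by ONE-Glo luminescence (30 min, room temperature). Compound or vehicle exposure of the HEK293T reporter cells lasted 16 hr at 37°C.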
SMN2 splice up – SMN2 splice variant enhancement | HEK293 SMN2-luciferase splicing reporter, luminescence, 30-36 h | Potency, µM (series often up to 46.1 µM), without a hit: at the highest dose activity change, positive = activation, hits mostly activators | hit rate 2.8% among 210,000 | AID 1458; also: % of control where 0% means no effect; nearly all actives have a fitted effect of over 55% in size
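qHTS luciferase splicing reporter: luminescence rises when SMN2 exon 7 is included in transfected HEK293 cells. Compound exposure lasted 30-36 h at 37C, with 4.5 mM final sodium butyrate as control, followed by a ONE-Glo read.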
* hit, by the source's call; ? = inconclusive; · = no result given; [ ] = dose if it differs, or a comment. Calls follow the shape of the dose curve; as a rule, active = well fitted curve in the direction sought with a large enough effect; inconclusive = small, poorly fitted or top-dose-only effect, or another doubt; inactive = no such curve, though single readings can be large; an effect the other way counts as inactive or inconclusive. Potency is read from the fitted curve at half-maximal effect.

SMILES | Rab9 promoter act | ELG1 repair inh | NPC1 prom act | FLuc modulator | ELG1 genotoxic | SMN2 splice up
Cc1cc(/C=C(\C#N)C(=O)NCc2ccco2)c(C)n1-c1cccnc1 | ? | 6% | ? | 15µM* | ? | ·
Cc1c(C(=O)NCC2CCCO2)oc2ccc3c(c12)C(=O)CC(C)(C)O3 (configuration not stated) | 2.5µM* | ? | ? | 2.7µM* | ? | ·
O=C(c1ccccc1Cl)N1CCCC(c2nc3c(nnn3Cc3ccc(F)cc3F)c(=O)[nH]2)C1 (configuration not stated) | · | · | · | -19% | · | -4%
CCN1C(=S)SC(=O)C1=C1C=C(C)N(CCO)C(C)=C1 | 1.4µM* | ? | 1.3µM* | 7.6µM* | 5.2µM* | -17%
CCc1nnc(NC(=O)c2nc(SCc3ccc(F)cc3)ncc2Cl)s1 | · | · | · | 12µM* | · | 2%
Clc1cccc(-c2nnc(-c3ccccc3)o2)c1 | 0.89µM* | ? | 1.4µM* | 1.5µM* | 1.2µM* | 13µM*
FC(F)(F)COc1nc(N2CCOCC2)nc(N(c2ccccc2)c2ccccc2)n1 | -9% | ? | -5% | 0% | -17% | -26%
O=C(Nc1ccccc1C(F)(F)F)N1CCN(c2ccc3nnc(-c4ccc(F)cc4)n3n2)CC1 | -3% | 12µM* | -10% | 4% | -6% | -52%
CSc1nc2ccc3nc(NC(=O)c4ccc(Cl)s4)sc3c2s1 | -6% | 10% | 4% | -16% | 1% | -12%
CCSc1ncc(Cl)c(C(=O)Nc2nc3ccc(S(C)(=O)=O)cc3s2)n1 | · | · | · | ? | · | 1%
Cc1ccccc1NC(=S)N/N=C/c1ccc(O)cc1O | 26% | ? | ? | 2.4µM* | ? | ·
O=C(COC(=O)c1ccco1)Nc1ccc(Br)cc1 | 3% | 1% | 2% | 9.5µM* | -1% | -5%
CCCN(CCC)S(=O)(=O)c1ccc2c(c1)N(CC(=O)NC(C)c1ccccc1)C(=O)CS2 (configuration not stated) | · | · | · | -7% | · | ·
COc1cccc(/C=C/C(=O)c2ccc3c(c2)OCO3)c1OC | 27% | ? | 20% | 0.95µM* | ? | ·
CSc1ncc(C(=O)N2CCN(c3ccc(Cl)cc3)CC2)c(C)n1 | · | · | · | -3% | · | ·
Cc1ccc(-c2nn(-c3ccccc3)cc2CO)o1 | ? | ? | ? | 12µM* | ? | 8.9µM*
O=C1ON=C(c2ccc(Cl)cc2)/C1=C/c1ccc(O)cc1 | -10% | ? | -5% | 11µM* | ? | 0%
CCCCCOC(=O)Nc1nnc(CCC)s1 | 13% | ? | -1% | -10% | 3% | 12%
CN(C)S(=O)(=O)c1ccc2nc(NC(=O)c3cccs3)sc2c1 | 0.89µM* | ? | 1.4µM* | 1.2µM* | 2.3µM* | 11µM*
NNC(=O)c1cccc(COc2ccc3c(c2)CCC3)c1 | 0.32µM* | ? | 0.22µM* | 2.4µM* | ? | 0.4µM*
CCNc1nc(NCC)nc(N/N=C/c2ccc(Br)cc2)n1 | -3% | -15% | -15% | -13% | -10% | -21%
CCCn1c2ccccc2c2cnn(CC(=O)Nc3ccccc3OC)c(=O)c21 | · | · | · | -20% | · | ·
O=C(CC1C(=O)NCCN1C(=O)Nc1ccccc1)Nc1cc(Cl)cc(Cl)c1 (configuration not stated) | -4% | -4% | -2% | -12% | -3% | ·
Cc1nn(C)c2c1c(C(F)(F)F)cc(=O)n2C(C)C(=O)NCc1ccccc1 (configuration not stated) | · | · | · | 6% | · | ·
O=[N+]([O-])c1cc(Cl)cc(/C=N/NC(=S)Nc2ccc(S(=O)(=O)N3CCOCC3)cc2)c1O | 2% | 13µM* | 0% | ? | 3% | ·
SMILES | Rab9 promoter act | ELG1 repair inh | NPC1 prom act | FLuc modulator | ELG1 genotoxic | SMN2 splice up
O=C(CCc1ccccc1)N(Cc1cccnc1)c1nc2c(F)cc(F)cc2s1 | · | · | · | -11% | · | ·
C=CCn1c(=S)[nH]c2cc(-c3ccccc3)sc2c1=O | 19% | ? | 25% | 1.9µM* | 9% | ·
COc1ccccc1-c1nnc(C2CCN(S(=O)(=O)c3ccccc3)CC2)o1 | · | · | · | 4% | · | 2%
Cc1csc(NC(=O)c2nc3nccc(C)n3n2)n1 | ? | ? | ? | ? | ? | 14%
Cc1ccc2c(c1)C(=NC1CCCCC1)c1cc3ccccc3nc1-2 | ? | ? | 11% | 15µM* | ? | 2.8µM*
O=C(NCC1CCCO1)c1ccc2c(=O)n(CC3CCCO3)c(=S)[nH]c2c1 (configuration not stated) | -2% | -23% | 0% | 1% | -8% | -16%
COC(=O)c1ccccc1NC(=O)Cn1c(=O)n(-c2ccc(C)cc2)c(=O)c2ccccc21 | · | · | · | 2% | · | 11%
CCCc1cc(=O)oc2cc(C)c3c(-c4ccccc4)coc3c12 | · | · | · | ? | · | -3%
COc1ccccc1Nc1ncc(-c2cccs2)s1 | 2.8µM* | ? | ? | 2.7µM* | ? | 22µM*
CC(=O)c1ccc(N2CCN(S(=O)(=O)c3ccc4c(c3)CC(C)N4C(=O)C3CCC3)CC2)cc1 (configuration not stated) | · | · | · | 6% | · | ·
CC(C)CCNC(=O)CN1C(=O)c2cccnc2Oc2ccccc21 | · | · | · | -5% | · | 15%
COc1ccc(OC)c(C2CC(=O)Nc3cc(OC)c(OC)c(OC)c32)c1 (configuration not stated) | -5% | ? | 0% | 7% | 18µM* | ?
Cc1cccc2c1-c1sc(C(=O)N(C)c3cccc(C(F)(F)F)c3)cc1CO2 | · | · | · | 7% | · | -12%
Nc1nnc(SCc2cn3cc(Cl)ccc3n2)s1 | 4µM* | ? | ? | ? | ? | ?
O=S(=O)(NCc1nc2cccnc2n1Cc1ccc(F)cc1)c1ccc(Cl)s1 | · | · | · | -8% | · | ·
O=C(Nc1ccc(C(=O)N2CCN(c3ccccc3)CC2)cc1)c1nsc2ccccc12 | · | · | · | 5.4µM* | · | ·
Cc1c(Cl)cccc1NC(=O)CCn1nc(C)c2c(C)n(-c3ccccc3)nc2c1=O | · | · | · | 5% | · | ·
CCC(C)Sc1oc(-c2ccco2)nc1S(=O)(=O)c1ccc(C)cc1 (configuration not stated) | · | · | · | 3% | · | 18%
O=S(=O)(O)C(c1ccccc1)[C@@H](O)c1ccccc1 (some centres not stated) | · | · | · | · | · | -14%[9.22 µM]
CCSc1nc2c([nH]c3ccccc32)c(=O)n1-c1ccc(OC)cc1 | · | · | · | 1% | · | ·
CCC(CC)C(=O)Nc1cccc(C(=O)NCCc2ccccc2)c1 | 4% | ? | 15% | ? | 16% | 27%
Cc1ccc(OCC(=O)Nc2ccccc2[N+](=O)[O-])c(Br)c1 | 2.8µM* | ? | 3.2µM* | 2.4µM* | ? | 18µM*

High-throughput results: PubChem, National Center for Advancing Translational Sciences (NCATS)
